Results: PubChem BioAssay (EPA / NIEHS)
Results filed as inconclusive are left out. Active and inactive are the calls of the source. The calls were made as follows, unless noted: active = hit-call score of the fitted dose curve at least 0.9, where 1 is the maximum; inactive = score below 0.9.

Legend:
[1] = CCTE_Harrill_HTTr_Viability_MCF7: CCTE's 6-hour Cell Viability Assessment for the High-Throughput Transcriptomics (HTTr) Platform, in MCF-7 cells cultured in DMEM + 10% fetal bovine serum, Harrill Lab (AID 2284010)
Procedure, shortened: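 Read-out is propidium iodide gain of signal by high-content imaging, reflecting membrane integrity loss. Measurements are taken 6 h after dosing, eight concentrations per chemical, with DMSO serving as baseline for bidirectional curve fitting.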

[2] = CCTE_Harrill_HTTr_Apoptosis_MCF7: CCTE's 6-hour Apoptosis Assessment for the High-Throughput Transcriptomics (HTTr) Platform, in MCF-7 cells cultured in DMEM + 10% fetal bovine serum, Harrill Lab (AID 2284011)
Procedure, shortened: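 Read-out: CellEvent Caspase 3/7 Green signal by high content imaging, gain-of-signal indicating apoptosis. MCF-7 cells, DMEM + 10% FBS, eight-point dilution series, 6 h exposure. Curves fitted bidirectionally relative to DMSO negative control.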

[3] = CCTE_Harrill_HTTr_CellCount_MCF7: CCTE's Cell Proliferation Assessment for the High-Throughput Transcriptomics (HTTr) Platform, Harrill Lab (AID 2284012; active = hit-call score of the fitted dose curve at least 0.9, where 1 is the maximum;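 also: cells exposed to compound for six hours; intended direction is loss of nuclei count meaning fewer cells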)
Procedure, shortened: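 Cell count served as viability reporter: loss of Hoechst-stained nuclei, counted by high content imaging, marks decreased growth or survival. Exposure was 6 h in MCF-7 cells across eight concentrations, with DMSO as baseline.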

SMILES	outcome [1]	outcome [2]	outcome [3]
OCC=Cc1ccccc1	inactive	inactive	
CC(=O)CCC(=O)O	inactive	inactive	
CCCCCC1CCC(=O)O1 (stereo not drawn)	inactive	inactive	
CC(C)Cc1ccccc1	inactive	inactive	inactive
COc1ccccc1O	inactive	inactive	inactive
CC(O)COCC(C)O (stereo not drawn)	inactive	inactive	inactive
CC(O)CN (stereo not drawn)	inactive	inactive	
CCCCCCCCCCCCCC(=O)OCC	inactive	inactive	inactive
NC(=O)c1c(Cl)cccc1Cl	inactive	inactive	inactive
CC(=O)N(C)C	inactive	inactive	inactive
CCCO	inactive	inactive	
CCCCCCOC(C)=O	inactive	inactive	
CC(=O)CCc1ccc(O)cc1	inactive	inactive	
NC(N)=S	inactive	inactive	inactive
CCCCCC(=O)O[C@]1(C(C)=O)CC[C@H]2[C@@H]3CCC4=CC(=O)CC[C@]4(C)[C@H]3CC[C@@]21C	inactive	inactive	
CC(=O)CC(=O)N(C)C	inactive	inactive	inactive
CN(C)C	inactive	inactive	inactive
O=C(O)c1cc2ccccc2cc1O	inactive	inactive	inactive
CCCc1ccc(O)cc1	inactive	inactive	inactive
COc1ccc2[nH]cc(CCNC(C)=O)c2c1	inactive	inactive	inactive
O=C(O)c1ccccc1O	inactive	inactive	inactive
NS(=O)(=O)c1cc(C(=O)O)c(NCc2ccco2)cc1Cl	inactive	inactive	
Brc1cc(Br)cc(Br)c1	inactive	inactive	inactive
NC(=O)c1cccnc1	inactive	inactive	inactive
